Experimental findings from PubChem BioAssay (NCATS) are described below.

Experiment [1] can be described thus: Quantitative High-Throughput drug screen in 47 multiple myeloma cell lines against the NCATS MIPE library collection: PE2_PLB cell viability assay (AID 1919869). Note: nearly all actives have a fitted effect of over 35% in size. In short, it runs like this: (§1)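 ATP-based CellTiter-Glo luminescence after 48 h drug exposure (37 °C, 5% CO2) of 500 myeloma cells per well. DMSO-only wells set 100% viability, media-only wells 0%; MIPE 4.0 library added by pin tool.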

A short description of experiment [2]: Quantitative High-Throughput drug screen in 47 multiple myeloma cell lines against the NCATS MIPE library collection: PCM6_Riken cell viability assay (AID 1919870). Note: nearly all actives have a fitted effect of over 30% in size. In short, it runs like this:
as §1

The nature of experiment [3]: Quantitative High-Throughput drug screen in 47 multiple myeloma cell lines against the NCATS MIPE library collection: RPMI8226_ATCC cell viability assay (AID 1919871). Note: nearly all actives have a fitted effect of over 30% in size. The gist of the method:
as §1

A short description of experiment [4]: Quantitative High-Throughput drug screen in 47 multiple myeloma cell lines against the NCATS MIPE library collection: OPM2_DSMZ cell viability assay (AID 1919872). Note: nearly all actives have a fitted effect of over 30% in size. The gist of the method:
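Viability readout: CellTiter-Glo luminescence following 5 min room-temperature incubation with reagent. Prior exposure: 48 h, 37C, humidified 5% CO2, 500 cells per well.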

The nature of experiment [5]: Quantitative High-Throughput drug screen in 47 multiple myeloma cell lines against the NCATS MIPE library collection: KMS11_JCRBsus cell viability assay (AID 1919873). Note: nearly all actives have a fitted effect of over 50% in size. In short, it runs like this:
as §1

Experiment [6] in a line: Quantitative High-Throughput drug screen in 47 multiple myeloma cell lines against the NCATS MIPE library collection: KMS28BM_JCRB cell viability assay (AID 1919874). Note: nearly all actives have a fitted effect of over 35% in size. The gist of the method: as §1
Experiment [7] in a line: qHTS drug screen for cell cycle checkpoint inhibitors in PARPi-resistant BRCA-mutant ovarian cancer cell lines. (AID 1963452; calls by dose curve). The settings on record: PEO1/OlaR viability, CellTiter-Glo luminescence, 96 h; for Z-AUC: stronger effect = lower value. In short, it runs like this:
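PEO1, PEO4 and PEO1/OlaR ovarian cancer cells, 600 per well, exposed 96 h at 37C to a dilution series. Viability read by CellTiter-Glo luminescence, normalized to DMSO and empty wells; activity summarized as Z-AUC.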
Background: qHTS replaces the single test concentration by a dilution series.

Experiment [8] is described as follows: qHTS for identification of novel therapeutic agents for treatment of microphthalmiaassociated transcription factor (MiT) renal cell carcinoma (RCC) (AID 1963991; calls by dose curve). The settings on record: CellTiter-Glo, 48 h; for Potency: active = Z-AUC below -0.8 in all three lines; for z-score: stronger effect = lower value. The gist of the method:
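Three TFE3-fusion RCC cell lines (UOK109, UOK124, UOK145), 500 cells/well, were exposed to the 1912-compound MIPE 4.0 library for 48 hours at 37 C. Viability was read by CellTiter-Glo luminescence, normalised to DMSO (100%) and empty wells (0%), with 11-concentration curve fits.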

The mark [9] stands for this setting: measured here: PEO1 parental Z-AUC.
Where [10] appears, read: TFE3-RCC UOK109 viability, measured here: UOK109 Z-AUC.
Setting [11] is: TFE3-RCC viability, measured here: UOK124 Z-AUC.
The mark [12] stands for this setting: TFE3-RCC viability, measured here: UOK145 Z-AUC.

Each structure is given as a SMILES string. Inconclusive results are not listed. Activity calls are given as the source filed them. Unless noted, calls come from the whole dose curve; as a rule, active = well fitted cell-killing curve with a large enough effect; inconclusive = small, poorly fitted or top-dose-only effect, or effect the other way; inactive = no such curve, though single readings can be large or run the other way.
Potency is the fitted concentration of half-maximal effect.

Regarding `CC(C)C[C@H](NC(=O)CNC(=O)c1cc(Cl)ccc1Cl)B(O)O`, the Potency was 41.8 nM (active) in experiment [1]; 66.2 nM (active) in experiment [2]; 166 nM (active) in experiment [3]; 132 nM (active) in experiment [4]; 52.6 nM (active) in experiment [5]; 66.2 nM (active) in experiment [6]. Further, the Potency in experiment [8] (TFE3-RCC UOK109 viability) was 372 nM (active). The Z-AUC in experiment [7] was -0.869 (inactive); in experiment [7] (setting [9]), -1.48; in experiment [7] (measured here: PEO4 Z-AUC), -1.83. For the same compound, the z-score in experiment [8] (setting [10]) was -1.3; in experiment [8] (setting [11]) it was -1.47; in experiment [8] (setting [12]) it was -2.81.
As for `CN(C)Cc1c(C(=O)NCCOc2ccc(C(=O)NO)cc2)oc2ccccc12`, the Potency in experiment [1] was 2350 nM (active); in experiment [2], 935 nM (active); in experiment [3] it was 1480 nM (active); in experiment [4], 1050 nM (active); in experiment [5], 662 nM (active); in experiment [6] it was 418 nM (active). For the same compound, the figures for the Z-AUC in experiment [7], in experiment [7] (setting [9]) and in experiment [7] (measured here: PEO4 Z-AUC) were -0.744 (inactive), -1.25 and -1.26, respectively.
`COc1ccc(F)c(F)c1C(=O)c1cnc(NC2CCN(S(C)(=O)=O)CC2)nc1N`: the Potency was 2090 nM (active) in experiment [1]; 743 nM (active) in experiment [2]; 2960 nM (active) in experiment [3]; 3320 nM (active) in experiment [4]; 1480 nM (active) in experiment [5]; 3320 nM (active) in experiment [6]. Further, in experiment [7], the Potency was 871 nM (active). The Z-AUC in experiment [7] (setting [9]) was -1.69; in experiment [7] (measured here: PEO4 Z-AUC), -1.31.
For the compound `Cc1ccc(C(N)=O)cc1Nc1nccc(-c2cn(C(C)C)c3cnccc23)n1`, the Potency is 3720 nM (active) in experiment [1]; 2090 nM (active) in experiment [2]; 16600 nM (active) in experiment [3]; 14800 nM (active) in experiment [4]; 4690 nM (active) in experiment [5]; 5900 nM (active) in experiment [6]. The Z-AUC in experiment [7] was -1.23 (inactive); in experiment [7] (setting [9]), -1.45; in experiment [7] (measured here: PEO4 Z-AUC), -1.25.
As for `C[C@@]12O[C@@H](C[C@]1(O)CO)n1c3ccccc3c3c4c(c5c6ccccc6n2c5c31)CNC4=O`, the Potency in experiment [1] is 118 nM (active); in experiment [2], 526 nM (active); in experiment [3], 1320 nM (active); in experiment [4] it was 1480 nM (active); in experiment [5], 418 nM (active); in experiment [6] it was 833 nM (active). In addition, the Potency in experiment [8] (TFE3-RCC UOK109 viability) is 5260 nM (active). Also, the Z-AUC was -1.24 (inactive) in experiment [7], -0.538 in experiment [7] (setting [9]) and -0.928 in experiment [7] (measured here: PEO4 Z-AUC). In addition, the z-score in experiment [8] (setting [10]) is -1.64; in experiment [8] (setting [11]), -0.853; in experiment [8] (setting [12]), -1.26.
Turning to `O=C(Nc1ncc(-c2cc(C(F)F)nn2-c2c(Cl)cccc2Cl)s1)C1CC1`, the Potency in experiment [1] was 590 nM (active); in experiment [2], 662 nM (active); in experiment [3], 1660 nM (active); in experiment [4], 1050 nM (active); in experiment [5] it was 187 nM (active); in experiment [6], 296 nM (active). For the same compound, the Potency in experiment [8] (TFE3-RCC UOK109 viability) was 935 nM (active). Moreover, the results for the Z-AUC in experiment [7], in experiment [7] (setting [9]) and in experiment [7] (measured here: PEO4 Z-AUC) were -1.34 (inactive), -1.49 and -1.31, respectively. Besides, the z-score in experiment [8] (setting [10]) was -1.06; in experiment [8] (setting [11]), -1.43; in experiment [8] (setting [12]), -1.27.
`COc1cccc2nc(-c3cccs3)nc(NN3C(=O)C=C(C)C3=O)c12`: the Potency in experiment [1] is 418 nM (active); in experiment [2], 41.8 nM (active); in experiment [3], 2090 nM (active); in experiment [4], 1480 nM (active); in experiment [5] it was 8.3 nM (active); in experiment [6], 33.2 nM (active). Moreover, the Potency in experiment [7] is 4360 nM (active). Further, the values for the Z-AUC in experiment [7] (setting [9]) and in experiment [7] (measured here: PEO4 Z-AUC) were -1.8 and -2.06, respectively.
As for `CC[C@@]1(O)C(=O)OCc2c1cc1n(c2=O)Cc2cc3cc(O)ccc3nc2-1`, the Potency in experiment [1] was 264 nM (active); in experiment [2] it was 743 nM (active); in experiment [3] it was 8330 nM (active); in experiment [4], 3320 nM (active); in experiment [5] it was 1180 nM (active); in experiment [6], 209 nM (active). Also, the Potency in experiment [7] is 38.9 nM (active). Further, the Z-AUC was -3.38 in experiment [7] (setting [9]) and -2.58 in experiment [7] (measured here: PEO4 Z-AUC).
Regarding `CC1COC2(CCN(c3nc(=O)c4cc(C(F)(F)F)cc([N+](=O)[O-])c4s3)CC2)O1` (configuration not stated), the Potency result in experiment [1], in experiment [2], in experiment [3], in experiment [4], in experiment [5] and in experiment [6] was “inactive” each time. For the same compound, the Z-AUC was 0.328 (inactive) in experiment [7], 0.189 in experiment [7] (setting [9]) and 0.861 in experiment [7] (measured here: PEO4 Z-AUC). Further, the z-score came out at 1.51 in experiment [8] (setting [10]), 0.131 in experiment [8] (setting [11]) and 0.808 in experiment [8] (setting [12]).
On to `C[C@@H](Oc1cc(-c2cnn(C3CCNCC3)c2)cnc1N)c1c(Cl)ccc(F)c1Cl`, for which the Potency in experiment [1] is 6620 nM (active); in experiment [2] it was 14800 nM (active); in experiment [3], 13200 nM (active); in experiment [4], 18700 nM (active); in experiment [5], 2640 nM (active); in experiment [6], 8330 nM (active). Moreover, the Z-AUC was 0.111 (inactive) in experiment [7], -0.187 in experiment [7] (setting [9]) and -0.116 in experiment [7] (measured here: PEO4 Z-AUC).
With `CC(C)c1ccc(Cn2ccc3c4c(N)nc(NC5CC5)nc4ccc32)cc1`, the Potency in experiment [1] is 2350 nM (active); in experiment [2] it was 5900 nM (active); in experiment [3], 14800 nM (active); in experiment [4], 6620 nM (active); in experiment [5] it was 1050 nM (active); in experiment [6] it was 1660 nM (active). Also, the Z-AUC was -1.65 (inactive) in experiment [7], -2.21 in experiment [7] (setting [9]) and -2.38 in experiment [7] (measured here: PEO4 Z-AUC).
As to `Nc1ncnc2c1c(-c1cccc(OCc3ccccc3)c1)cn2C1CC(CN2CCCC2)C1` (configuration not stated), the Potency in experiment [1] was 1660 nM (active); in experiment [2], 7430 nM (active); in experiment [3], 2960 nM (active); in experiment [4], 14800 nM (active); in experiment [5], 372 nM (active); in experiment [6], 526 nM (active). The Z-AUC in experiment [7] is -0.938 (inactive); in experiment [7] (setting [9]), -0.783; in experiment [7] (measured here: PEO4 Z-AUC) it was -1.2.
For the compound `CCN1CCN(CC(=O)Nc2ccc(-c3cccc4c(=O)cc(N5CCOCC5)oc34)c3sc4ccccc4c23)CC1`, the Potency in experiment [1] is 833 nM (active); in experiment [2], 1480 nM (active); in experiment [3], 1870 nM (active); in experiment [4], 3720 nM (active); in experiment [5], 332 nM (active); in experiment [6], 4690 nM (active). Further, the Z-AUC in experiment [7] is -1.21 (inactive); in experiment [7] (setting [9]), -0.89; in experiment [7] (measured here: PEO4 Z-AUC), -0.929.
